The values below come from PubChem BioAssay (NCI).

This is part of a sample that, as a whole, favours compounds with a hit. Of some 83,000 tested, about 20% had one in any assay.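 How to read the values: 0–100, growth inhibition (40 = 60% inhibited); 0, no net growth; -100 to 0, cell death (-40 = 40% of starting cells died; -100 = all dead).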 Values without a mark were called inactive. Activity calls are given as the source filed them. How the source made its calls: active means growth percent below 10; inactive means the rest.

Among the test systems are HCT-15 colon; HT29 colon; SNB-75 CNS; SNB-19 CNS; U251 CNS; PC-3 prostate; SK-MEL-5 melanoma; UACC-62 melanoma; SK-MEL-28 melanoma; SK-MEL-2 melanoma; EKVX NSCLC; SN12C renal; UO-31 renal; TK-10 renal; ACHN renal; CAKI-1 renal; A498 renal; CCRF-CEM leukemia; MOLT-4 leukemia; LOX IMVI melanoma.
Common to all, as to assay: NCI-60 one-dose screen, 48 h (100 = growth as untreated, 0 = no growth, -100 = all killed)
Settings in all cases: 10 µM

For the compound `Cc1noc2c(Cc3ccc([N+](=O)[O-])cc3)nn(CC(=O)N/N=C/c3ccc(Cl)cc3)c(=O)c12`, the growth was 80.5% in the test with HCT-15 colon; 62.3% in the test with HT29 colon; 44.9% in the test on SNB-75 CNS; 42.2% with SNB-19 CNS; 12.7% with U251 CNS; 59.5% with PC-3 prostate. Moreover, the growth in the test on SK-MEL-5 melanoma is 88.4%; in the test with UACC-62 melanoma, 65.3%; with SK-MEL-28 melanoma, 69.9%; with SK-MEL-2 melanoma it was 90.5%; in the test with EKVX NSCLC it was 79.8%; in the test with SN12C renal, 54%. For the same compound, the growth is 40.8% in the test on UO-31 renal; 71.9% in the test with TK-10 renal; 19.4% with ACHN renal; 52.3% with CAKI-1 renal; 80.1% in the test on A498 renal; 95.6% with CCRF-CEM leukemia. In addition, the growth with MOLT-4 leukemia is 97.8%.
As to `O=C(Nc1nc2ccc([N+](=O)[O-])cc2s1)Nc1cc(Cl)ccc1I`, the growth in the test with HCT-15 colon was -58.2% (active); with HT29 colon, -42.2% (active); in the test on SNB-75 CNS, -42% (active); with SNB-19 CNS it was 4.09% (active); in the test with U251 CNS it was -23.5% (active); in the test with PC-3 prostate, -14.7% (active). Besides, the growth in the test on SK-MEL-5 melanoma was -94.3% (active); in the test on UACC-62 melanoma, -54.1% (active); in the test on LOX IMVI melanoma it was -82.4% (active); in the test on SK-MEL-2 melanoma it was -62.1% (active); with EKVX NSCLC, -23.7% (active); with SN12C renal, -16.8% (active). Also, the growth in the test on UO-31 renal was -18.3% (active); with TK-10 renal it was -4.54% (active); in the test on ACHN renal, -3.53% (active); in the test on CAKI-1 renal, -24.7% (active); in the test with A498 renal it was -16.8% (active); in the test with CCRF-CEM leukemia, -36.8% (active). In addition, in the test on MOLT-4 leukemia, the growth was -44.6% (active).
As for `CCN1CCN(Cc2ccc(C(=O)Nc3cccc(-c4cn(-c5ccc6oc(=O)ccc6c5)nn4)c3)cc2C(F)(F)F)CC1`, the growth in the test on HCT-15 colon is -100% (active); with HT29 colon it was -100% (active); with SNB-75 CNS, -33.2% (active); in the test on SNB-19 CNS, -100% (active); with U251 CNS, -100% (active); with PC-3 prostate it was -40.8% (active). The growth in the test with SK-MEL-5 melanoma was -100% (active); in the test on UACC-62 melanoma, -100% (active); in the test with SK-MEL-28 melanoma, -100% (active); in the test on SK-MEL-2 melanoma, 66.1%; in the test on EKVX NSCLC, -100% (active); with SN12C renal, -100% (active). Besides, the growth in the test with UO-31 renal is -100% (active); in the test with TK-10 renal, -100% (active); with ACHN renal, -100% (active); in the test on CAKI-1 renal it was 8.59% (active); with A498 renal, -100% (active); in the test with CCRF-CEM leukemia, -21% (active). Besides, the growth with MOLT-4 leukemia is -29.8% (active).
With `COc1ccc(C(=O)/C=C/c2cc(C(F)(F)F)cc(C(F)(F)F)c2)cc1S(N)(=O)=O`, the growth in the test on HCT-15 colon is -58.6% (active); with HT29 colon, -59.9% (active); in the test with SNB-75 CNS it was 12%; with SNB-19 CNS, -100% (active); in the test on U251 CNS it was -68.1% (active); with PC-3 prostate, -14.4% (active). For the same compound, the growth in the test with SK-MEL-5 melanoma was -98.4% (active); in the test on UACC-62 melanoma, -73.4% (active); in the test on LOX IMVI melanoma it was -100% (active); in the test with SK-MEL-2 melanoma, -73.8% (active); in the test with EKVX NSCLC, -93% (active); in the test on SN12C renal, -59.3% (active). Further, the growth in the test on UO-31 renal is -100% (active); with TK-10 renal, -89.8% (active); in the test on ACHN renal it was -96.2% (active); with CAKI-1 renal, -83% (active); with A498 renal it was 2.73% (active); in the test with CCRF-CEM leukemia it was 10.7%. Also, in the test with MOLT-4 leukemia, the growth is 2.98% (active).
For the compound `CCCCCCCCCCCCCCCCCCCC(=O)NCCc1c[nH]c2ccc(OC(=O)NOCCOCCOCCOCCOCCOCCOCCOCCOCCOCCOCCOCCOCCOCCOCCOCCOCCOCCOCCOCCOCCOCCOC)cc12`, the growth with HCT-15 colon is 77.7%; with HT29 colon it was -71.8% (active); in the test with SNB-75 CNS, 37.3%; in the test with SNB-19 CNS, 22.3%; with U251 CNS, -16.8% (active); in the test on PC-3 prostate, 6.43% (active). The growth is -16.3% (active) with SK-MEL-5 melanoma; -69.4% (active) in the test on UACC-62 melanoma; -90.7% (active) in the test with LOX IMVI melanoma; -68.5% (active) in the test with SK-MEL-2 melanoma; -17.4% (active) in the test with SN12C renal; 61.8% in the test with UO-31 renal. The growth with TK-10 renal was 51.2%; in the test with ACHN renal, 40.7%; in the test with CAKI-1 renal it was 7.27% (active); in the test with A498 renal, 63.1%; with MOLT-4 leukemia, -11.7% (active).
As for `Cn1cc(-c2cc(N)n3nc(-c4c[nH]c5ccc(Br)cc45)cc3n2)c2cc(Br)cnc21`, the growth in the test with HCT-15 colon was -96.3% (active); in the test with HT29 colon, -86.3% (active); in the test with SNB-75 CNS, -19.6% (active); with SNB-19 CNS, -35.9% (active); in the test with U251 CNS, -76.5% (active); in the test on PC-3 prostate it was -44.8% (active). Further, the growth in the test on SK-MEL-5 melanoma is -99% (active); in the test on UACC-62 melanoma, -75% (active); in the test on LOX IMVI melanoma, -94.5% (active); with SK-MEL-2 melanoma it was -83.6% (active); in the test with EKVX NSCLC it was -84.1% (active); in the test with UO-31 renal, -70.9% (active). Further, the growth in the test with TK-10 renal was -81.9% (active); with ACHN renal it was -93.2% (active); in the test on CAKI-1 renal it was -69.1% (active); in the test on A498 renal it was -86.5% (active); in the test with CCRF-CEM leukemia, -32.1% (active); in the test on MOLT-4 leukemia it was -28.6% (active).
As for `CNC(=O)c1cccc(N2CCc3c2ccc(NC(=O)Nc2ccc(N4CCN(C)CC4)c(C(F)(F)F)c2)c3F)c1`, the growth in the test with HCT-15 colon was -89.8% (active); in the test with HT29 colon, -88.3% (active); in the test on SNB-75 CNS it was 7.71% (active); with SNB-19 CNS it was -84.7% (active); in the test on U251 CNS, -92.1% (active); in the test on PC-3 prostate it was -51.8% (active). The growth in the test with SK-MEL-5 melanoma was -100% (active); in the test with UACC-62 melanoma, 88.9%; in the test with SK-MEL-28 melanoma, -93.5% (active); in the test on SK-MEL-2 melanoma it was -53.2% (active); in the test on EKVX NSCLC, -87% (active); with SN12C renal, -91.5% (active). The growth in the test with UO-31 renal is -100% (active); in the test with TK-10 renal, -94.7% (active); in the test on ACHN renal, -100% (active); in the test on CAKI-1 renal, -81.5% (active); in the test on A498 renal, 39.3%; in the test on CCRF-CEM leukemia, -42.1% (active).
